Shn3 3UTR inh – reduces Shn3 3'UTR luciferase signal in osteoblasts. AID 588674. inhibition, % at 12.5 µM. 0.52% of 360,000 active. Clone20 osteoblast Shn3 3'UTR firefly luciferase, 24 h;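 active means mean inhibition of at least 75% with every replicate also reaching 75%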;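 further: 0% = median of neutral control wells and 100% = pilot-screen positive control compound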
Jurkat NFkB inh – inhibitors of the PMA/ionomycin-induced NF-kB reporter in Jurkat cells. PMA/ionomycin-induced NF-kB luciferase reporter, luminescence. inhibition, % at 4 µM. AID 435003. 0.53% of 330,000 active; in the data active means inhibition above about 50%
Mdm2-MdmX inh – human Mdm2/MdmX binding inhibition; O15151+Q00987; SaOS-2 split-luciferase Mdm2/MdmX complementation, luminescence; inhibition, % at 8 µM; 3% of 330,000 active; AID 485346;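 active means inhibition of at least 50% at 8 µM in the primary screen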
Target sequence (O15151 whole entry, looked up): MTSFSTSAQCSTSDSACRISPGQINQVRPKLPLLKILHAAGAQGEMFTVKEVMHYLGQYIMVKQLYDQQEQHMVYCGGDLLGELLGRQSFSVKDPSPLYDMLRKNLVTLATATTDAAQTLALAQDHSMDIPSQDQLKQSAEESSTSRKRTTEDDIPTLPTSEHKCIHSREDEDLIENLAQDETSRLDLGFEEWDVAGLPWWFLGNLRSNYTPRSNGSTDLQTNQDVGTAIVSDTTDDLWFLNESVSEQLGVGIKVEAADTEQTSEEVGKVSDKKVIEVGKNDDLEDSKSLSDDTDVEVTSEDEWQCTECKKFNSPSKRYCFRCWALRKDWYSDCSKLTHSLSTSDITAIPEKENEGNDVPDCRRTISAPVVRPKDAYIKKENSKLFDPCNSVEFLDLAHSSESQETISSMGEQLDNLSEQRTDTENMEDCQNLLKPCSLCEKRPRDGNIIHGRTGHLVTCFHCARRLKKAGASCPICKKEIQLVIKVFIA
Target sequence (Q00987 whole entry, looked up): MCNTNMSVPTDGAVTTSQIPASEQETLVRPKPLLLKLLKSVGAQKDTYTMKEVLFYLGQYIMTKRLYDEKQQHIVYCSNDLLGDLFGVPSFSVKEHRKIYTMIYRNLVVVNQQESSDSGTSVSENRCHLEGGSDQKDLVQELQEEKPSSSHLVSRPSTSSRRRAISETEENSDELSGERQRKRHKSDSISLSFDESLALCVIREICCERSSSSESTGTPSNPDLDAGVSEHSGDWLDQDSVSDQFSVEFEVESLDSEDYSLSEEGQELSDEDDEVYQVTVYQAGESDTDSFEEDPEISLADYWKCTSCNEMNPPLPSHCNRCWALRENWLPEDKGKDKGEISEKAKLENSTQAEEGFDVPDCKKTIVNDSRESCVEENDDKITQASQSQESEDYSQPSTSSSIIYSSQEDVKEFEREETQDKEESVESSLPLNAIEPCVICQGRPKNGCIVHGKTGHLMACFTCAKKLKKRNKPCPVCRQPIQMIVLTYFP
697 NFkB inh – inhibitors of the PMA/ionomycin-induced NF-kB reporter in 697 B cells; 697 B-cell NF-kB luciferase reporter, 16 h; inhibition, % at 4 µM; 0.33% of 330,000 active; AID 435022; in the data active means inhibition above about 35%
Gli-Sufu block – Gli-Sufu pathway antagonism; Sufu-KO-LIGHT fibroblasts, Gli luciferase reporter luminescence; inhibition, % at 5 µM; 0.74% of 340,000 active; AID 588413;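 active means inhibition above about 55%, limit read from the data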;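 further: 0% = DMSO-treated cells and 100% = wells with medium but no cells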
697 NFkB conf – inhibitors of the PMA/ionomycin-induced NF-kB reporter in 697 B cells, retest; shares compounds with 697 NFkB inh; 697 B-cell NF-kB luciferase, 16 h; inhibition, % at 4 µM; 35% of 2,000 active; AID 449746; in the data active means inhibition mostly above about 28%, no sharp cut-off; inactive means mostly below about 22%
Numbers without * were called inactive; i = inactive; nt = no result given. Only some compounds are listed: those with a hit (about 3.8% of all), similar ones and a draw of the others.

SMILES	Shn3 3UTR inh	Jurkat NFkB inh	Mdm2-MdmX inh	697 NFkB inh	Gli-Sufu block	697 NFkB conf
CCOC(=O)C1CCN(C/C=C/c2ccccc2OC)CC1	-11	1	6	38*	-5	-2
COc1cc(OC)cc(-n2nnnc2SCC(=O)N2CCCC2)c1	13	-3	-5	15	3	nt
CC1=Nc2ccccc2/C1=C/c1nc(-c2ccc(C)s2)oc1O	-26	-1	12	5	-4	nt
COc1ccc(NC(=O)C2CCCO2)cc1 (centres undefined)	8	-27	10	-9	-6	nt
O=C(C1CCCN(c2ncnc3c2nc2n3CCCCC2)C1)N1CCN(c2ccccc2)CC1 (centres undefined)	23	13	24	-17	23	nt
CSc1ccc(-c2nc(CSCC(=O)NC3CC3)c(C)o2)cc1	12	-2	-3	90*	70*	49*
Cc1nc(Nc2ccccc2)c2oc3ccc(Cl)cc3c2n1	-9	-42	-4	-27	-12	nt
Cc1cc(C)c2c(CN3CCCCC3)cc(=O)oc2c1	-2	-17	21	-5	-2	nt
Cc1cccc(NC(=O)CC2C(=O)NCCN2C(=S)Nc2ccccc2)c1 (centres undefined)	30	-6	-2	-7	0	nt
Cc1nnc(NC(=O)c2cc(-c3ccco3)nc3ccccc23)s1	-66	13	31	9	nt	nt
CC(Oc1ccc(Br)cc1)C(=O)NCCCN1CCCC1=O (centres undefined)	-20	-6	7	12	22	nt
Cc1nc2ccc(S(=O)(=O)NCC(=O)N(C)Cc3ccccc3)cc2s1	9	8	0	12	1	nt
CCCn1nc(Oc2nc(NCC)nc(NC(C)C)n2)ccc1=O	18	11	35	62*	21	26
COc1ccc(/C=N\n2nnc3ccccc32)cc1	49	-147	-149	-294	-134	-215
NC(=O)C(C1=CCCCC1)c1ccccc1 (centres undefined)	-7	nt	nt	nt	10	nt
COc1nc(N/N=C/c2ccc(-c3ccccc3[N+](=O)[O-])o2)nc(N2CCOCC2)n1	-16	-46	-30	-48	6	nt
Cc1cc(NC(=O)c2cccc(COc3ccc(Br)cc3)c2)no1	6	-21	-50	56*	-139	12
O=C1NC(=S)NC1(c1ccccc1)c1ccccc1	-6	nt	nt	nt	-1	nt
COc1ccc(O)c(/C=N/NC(=O)c2ccc(N3CCCC3=O)cc2)c1	67	23	31	i	0	-173
C[C@@H](NC(=O)c1[nH]cnc1C(=O)Nc1nccs1)c1ccccc1	-8	15	43	15	-9	nt
CC(=O)c1c(C)[nH]c(C(=O)OCCOc2ccccc2)c1C	52	-141	-11	-253	-77	-402
CCc1ccc2c(CN3CCC(C(=O)OC)CC3)cc(=O)oc2c1	11	-18	-27	0	8	nt
C#CCN(Cc1ccccc1)S(=O)(=O)C=C	nt	7	31	36*	-2	30*
Nc1ccc(N2CCCC2)c(S(=O)(=O)Nc2cccc(C(F)(F)F)c2)c1	34	-9	-14	-16	8	nt
O=C(N/N=C/c1ccsc1)c1ccccn1	-63	-39	-10	-40	-54	nt
SMILES	Shn3 3UTR inh	Jurkat NFkB inh	Mdm2-MdmX inh	697 NFkB inh	Gli-Sufu block	697 NFkB conf
Cc1cc(-c2ccc(C(C)C)c(S(=O)(=O)N3CCC(C)CC3)c2)on1	6	-12	12	-23	15	nt
CCC(=O)N1CCN(c2ccccc2NC(=O)c2cccs2)CC1	-2	1	6	12	-1	nt
COc1cccc(-c2noc(CCC(=O)NCCc3ccccc3)n2)c1	-6	-9	19	49*	8	49*
CCn1c(=O)cc(OCC(=O)Nc2ccc(OC)c(OC)c2)c2ccccc21	-15	7	30	36*	-24	37*
COCCN(C(=O)C1=COCCO1)c1c(N)n(CC(C)C)c(=O)[nH]c1=O	-5	-11	31	27	-4	nt
c1ccc([C@H]2CN3C(=N2)Sc2ccccc23)cc1	-60	-137	-171	-268	-21	-347
COc1ccccc1CNC(=O)CN1C(=O)NC2(CCCC2)C1=O	1	-10	-11	-9	-10	nt
Cc1c(CCC(=O)O)c(=O)oc2cc3oc4c(c3cc12)CCCC4	29	1	-29	40*	18	35*
COc1ccc(C(=O)Nc2ccc(NC(=O)CSc3nnc(-c4ccncc4)n3C)cc2)cc1	-11	-12	29	38*	-15	3
Cc1c(CCOC(=O)c2ccc(Cl)cc2Cl)sc[n+]1CC(=O)c1ccccc1	-6	-7	32	-3	2	nt
CCOC(=O)c1[nH]c(C)c(C(=O)NCCc2ccc(OC)cc2)c1C	-2	-4	12	36*	-2	14
S=C(c1ccc(-c2ccccc2)cc1)N1CCOCC1	26	13	-6	55*	-2	-10
Brc1cc2[nH]cnc2c2ccccc12	0	-1	19	39*	22	26
O=C(CSc1ncn[nH]1)Nc1ccc(Cl)c(Cl)c1	2	5	19	35*	5	17
O=C(O)C1=C(C(=O)Nc2cc(C(F)(F)F)ccc2Cl)CCCC1	-6	-3	0	37*	-10	6
Cc1ccc(S(=O)(=O)N2CCN(C(=O)c3cc(=O)c4ccccc4o3)CC2)cc1	-6	2	1	6	7	nt
COc1cc(OC)cc(-c2cc3nc(C)c(CCC(=O)NCc4ccccc4)c(C)n3n2)c1	66	14	8	38*	19	45*
COc1ccc(-c2noc(CCCC(=O)NCC3CCCO3)n2)cc1 (centres undefined)	-6	-10	5	41*	16	21
O=C(NCCCN1CCOCC1)c1cc(-c2cccs2)on1	4	-24	-45	48*	-5	24
Nc1nn(-c2ccccc2)c(N)c1N=Nc1ccc2c(c1)OCO2	-51	-10	-124	-270	-118	-220
COCC1CCN(Cc2c(C(=O)N3CCc4ccccc4C3)nc3ccc(Cl)cn23)C1 (centres undefined)	-3	-1	19	27	18	nt
O=C(O)c1ccc(N=N/C(=N\Nc2ccc(C(=O)O)cc2)c2ccccc2)cc1	-22	21	5	-35	-26	nt
CCCCOc1cccc(C2/C(=C(\O)c3ccc4c(c3)OCCO4)C(=O)C(=O)N2CCN2CCOCC2)c1 (centres undefined)	-2	-9	16	-3	2	nt
Cc1cc(NC(=O)c2ccc3c(c2)OCCO3)ccc1NC(=O)c1cc2ccccc2o1	13	-16	29	-5	6	nt
Cc1csc(NC(=O)CCc2c(C)nc3cc(-c4ccc(Cl)cc4)nn3c2C)n1	59	41	14	42*	4	42*

Compound activity (PubChem BioAssay)
